{
  "source": "PubChem BioAssay AID1159580",
  "about": "(chemical genetic matrix, 2015)",
  "assay": "chemical genetic growth profiling, strain panel (AID 1159580);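 further: tested at 20 µM; growth read once vehicle control cultures reached saturation at 30 °C; 1 = growth at the plate median or of vehicle wells; lower values mean less growth of the strain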",
  "conditions": "growth OD",
  "note": "Screen size: about 5,500 compounds; about 2,000 (36%) were called active. Inconclusive results (about 18%) are left out. The list shows a part of the results. Values without a mark were called inactive. No stated cut-off is given here; in the data, active means normalized growth mostly below about 0.91 (no sharp cut-off); inconclusive means no clear call, values can overlap the other calls; inactive means mostly above about 0.92.",
  "data": [
    {"smiles": "CC(=O)O[C@H]1CC[C@@]2(C)C(C[C@@H](OC(C)=O)[C@]3(C)C2CC[C@@]2(C)[C@H](c4ccoc4)OC(=O)[C@H]4O[C@]423)C1(C)C", "note": "(stereo partly drawn)", "values": [
      {"measurement": "normalized growth", "setting": "S. cerevisiae deletion strains, locus YJL187C, strain SWE1, active compounds read low", "result": 1},
      {"measurement": "normalized growth", "setting": "S. cerevisiae deletion strains, locus YJR066W, strain TOR1, active compounds read low", "result": 0.997},
      {"measurement": "normalized growth", "setting": "S. cerevisiae deletion strains, locus YKL009W, strain mrt4, active compounds read low", "result": "1.47 [resistant] (active)"},
      {"measurement": "normalized growth", "setting": "S. cerevisiae deletion strains, locus YKL068W, active compounds read low", "result": 1},
      {"measurement": "normalized growth", "setting": "S. cerevisiae deletion strains, locus YKL085W, strain MDH1 (second series), active compounds read low", "result": 1.04},
      {"measurement": "normalized growth", "setting": "S. cerevisiae deletion strains, locus YKL085W, strain MDH1, active compounds read low", "result": 1.04},
      {"measurement": "normalized growth", "setting": "S. cerevisiae deletion strains, locus YKL160W, strain elf1, active compounds read low", "result": 1.02},
      {"measurement": "normalized growth", "setting": "S. cerevisiae deletion strains, locus YKL190W, strain CNB1, active compounds read low", "result": 1},
      {"measurement": "normalized growth", "setting": "S. cerevisiae deletion strains, locus YKR001C, strain vps1, active compounds read low", "result": 1},
      {"measurement": "normalized growth", "setting": "S. cerevisiae deletion strains, locus YKR026C, strain gcn3, active compounds read low", "result": 0.971},
      {"measurement": "normalized growth", "setting": "S. cerevisiae deletion strains, locus YKR091W, strain srl3, active compounds read low", "result": 0.991},
      {"measurement": "normalized growth", "setting": "S. cerevisiae deletion strains, locus YLL001W, strain dnm1, active compounds read low", "result": 0.988},
      {"measurement": "normalized growth", "setting": "S. cerevisiae deletion strains, locus YLL026W, active compounds read low", "result": 0.995},
      {"measurement": "normalized growth", "setting": "S. cerevisiae deletion strains, locus YLL041C, strain sdh2, active compounds read low", "result": 0.987},
      {"measurement": "normalized growth", "setting": "S. cerevisiae deletion strains, locus YLR027C, strain aat2, active compounds read low", "result": 1},
      {"measurement": "normalized growth", "setting": "S. cerevisiae deletion strains, locus YLR039C, strain RIC1, active compounds read low", "result": 1.01},
      {"measurement": "normalized growth", "setting": "S. cerevisiae deletion strains, locus YLR058C, strain SHM2, active compounds read low", "result": 1.01},
      {"measurement": "normalized growth", "setting": "S. cerevisiae deletion strains, locus YLR102C, strain apc9, active compounds read low", "result": 1.02},
      {"measurement": "normalized growth", "setting": "S. cerevisiae deletion strains, locus YLR113W, strain HOG1, active compounds read low", "result": 0.991},
      {"measurement": "normalized growth", "setting": "S. cerevisiae deletion strains, locus YLR221C, strain rsa3, active compounds read low", "result": 1.01},
      {"measurement": "normalized growth", "setting": "S. cerevisiae deletion strains, locus YLR258W, strain gsy2, active compounds read low", "result": 0.994},
      {"measurement": "normalized growth", "setting": "S. cerevisiae deletion strains, locus YLR262C, strain YPT6 (second series), active compounds read low", "result": 1.05},
      {"measurement": "normalized growth", "setting": "S. cerevisiae deletion strains, locus YLR262C, strain YPT6, active compounds read low", "result": 1.1},
      {"measurement": "normalized growth", "setting": "S. cerevisiae deletion strains, locus YLR268W, strain sec22, active compounds read low", "result": 0.999},
      {"measurement": "normalized growth", "setting": "S. cerevisiae deletion strains, locus YLR320W, strain mms22, active compounds read low", "result": 1.01},
      {"measurement": "normalized growth", "setting": "S. cerevisiae deletion strains, locus YLR330W, strain CHS5, active compounds read low", "result": 1.01},
      {"measurement": "normalized growth", "setting": "S. cerevisiae deletion strains, locus YLR342W, strain FKS1, active compounds read low", "result": 0.994},
      {"measurement": "normalized growth", "setting": "S. cerevisiae deletion strains, locus YLR357W, strain rsc2, active compounds read low", "result": 0.951},
      {"measurement": "normalized growth", "setting": "S. cerevisiae deletion strains, locus YLR370C, strain arc18, active compounds read low", "result": 0.996},
      {"measurement": "normalized growth", "setting": "S. cerevisiae deletion strains, locus YLR371W, strain rom2, active compounds read low", "result": 1.01},
      {"measurement": "normalized growth", "setting": "S. cerevisiae deletion strains, locus YLR384C, strain iki3, active compounds read low", "result": 1},
      {"measurement": "normalized growth", "setting": "S. cerevisiae deletion strains, locus YLR418C, strain cdc73, active compounds read low", "result": 1.06},
      {"measurement": "normalized growth", "setting": "S. cerevisiae deletion strains, locus YML016C, strain PPZ1, active compounds read low", "result": 1.02},
      {"measurement": "normalized growth", "setting": "S. cerevisiae deletion strains, locus YML032C, strain rad52, active compounds read low", "result": 1.01},
      {"measurement": "normalized growth", "setting": "S. cerevisiae deletion strains, locus YML120C, strain ndi1, active compounds read low", "result": 0.989},
      {"measurement": "normalized growth", "setting": "S. cerevisiae deletion strains, locus YML124C, strain tub3, active compounds read low", "result": 1.01},
      {"measurement": "normalized growth", "setting": "S. cerevisiae deletion strains, locus YMR058W, strain fet3, active compounds read low", "result": 1},
      {"measurement": "normalized growth", "setting": "S. cerevisiae deletion strains, locus YMR078C, strain ctf18, active compounds read low", "result": 1.02},
      {"measurement": "normalized growth", "setting": "S. cerevisiae deletion strains, locus YMR125W, strain sto1, active compounds read low", "result": 0.99},
      {"measurement": "normalized growth", "setting": "S. cerevisiae deletion strains, locus YMR129W, active compounds read low", "result": 0.996},
      {"measurement": "normalized growth", "setting": "S. cerevisiae deletion strains, locus YMR205C, strain PFK2, active compounds read low", "result": 0.968},
      {"measurement": "normalized growth", "setting": "S. cerevisiae deletion strains, locus YMR223W, strain ubp8, active compounds read low", "result": 1.03},
      {"measurement": "normalized growth", "setting": "S. cerevisiae deletion strains, locus YMR231W, strain pep5, active compounds read low", "result": 0.994},
      {"measurement": "normalized growth", "setting": "S. cerevisiae deletion strains, locus YMR263W, strain SAP30, active compounds read low", "result": 1.02},
      {"measurement": "normalized growth", "setting": "S. cerevisiae deletion strains, locus YMR307W, strain GAS1, active compounds read low", "result": 0.994},
      {"measurement": "normalized growth", "setting": "S. cerevisiae deletion strains, locus YNL067W, strain RPL9B, active compounds read low", "result": 1.05},
      {"measurement": "normalized growth", "setting": "S. cerevisiae deletion strains, locus YNL071W, strain lat1, active compounds read low", "result": 1},
      {"measurement": "normalized growth", "setting": "S. cerevisiae deletion strains, locus YNL183C, strain NPR1, active compounds read low", "result": 1},
      {"measurement": "normalized growth", "setting": "S. cerevisiae deletion strains, locus YNL209W, strain ssb2, active compounds read low", "result": 1},
      {"measurement": "normalized growth", "setting": "S. cerevisiae deletion strains, locus YNL233W, strain BNI4, active compounds read low", "result": 1.05},
      {"measurement": "normalized growth", "setting": "S. cerevisiae deletion strains, locus YNL248C, strain rpa49, active compounds read low", "result": 1.01},
      {"measurement": "normalized growth", "setting": "S. cerevisiae deletion strains, locus YNL250W, strain rad50, active compounds read low", "result": 1.05},
      {"measurement": "normalized growth", "setting": "S. cerevisiae deletion strains, locus YNL271C, strain bni1, active compounds read low", "result": 1.02},
      {"measurement": "normalized growth", "setting": "S. cerevisiae deletion strains, locus YNL298W, strain CLA4, active compounds read low", "result": 1.01},
      {"measurement": "normalized growth", "setting": "S. cerevisiae deletion strains, locus YNL307C, strain MCK1, active compounds read low", "result": 1.02},
      {"measurement": "normalized growth", "setting": "S. cerevisiae deletion strains, locus YNL322C, strain KRE1 (second series), active compounds read low", "result": 0.997},
      {"measurement": "normalized growth", "setting": "S. cerevisiae deletion strains, locus YNR049C, strain mso1, active compounds read low", "result": 0.985},
      {"measurement": "normalized growth", "setting": "S. cerevisiae deletion strains, locus YNR052C, strain pop2, active compounds read low", "result": 1.03},
      {"measurement": "normalized growth", "setting": "S. cerevisiae deletion strains, locus YOL006C, strain TOP1, active compounds read low", "result": 1.04},
      {"measurement": "normalized growth", "setting": "S. cerevisiae deletion strains, locus YOL012C, strain htz1", "result": 0.707},
      {"measurement": "normalized growth", "setting": "S. cerevisiae deletion strains, locus YOL147C, strain pex11, active compounds read low", "result": 1.01},
      {"measurement": "normalized growth", "setting": "S. cerevisiae deletion strains, locus YOR001W, strain rrp6, active compounds read low", "result": 1.02},
      {"measurement": "normalized growth", "setting": "S. cerevisiae deletion strains, locus YOR061W, strain CKA2, active compounds read low", "result": 1},
      {"measurement": "normalized growth", "setting": "S. cerevisiae deletion strains, locus YOR069W, strain VPS5, active compounds read low", "result": 1.01},
      {"measurement": "normalized growth", "setting": "S. cerevisiae deletion strains, locus YOR070C, strain gyp1, active compounds read low", "result": 0.997},
      {"measurement": "normalized growth", "setting": "S. cerevisiae deletion strains, locus YOR080W, strain dia2, active compounds read low", "result": 0.996},
      {"measurement": "normalized growth", "setting": "S. cerevisiae deletion strains, locus YOR083W, strain WHI5, active compounds read low", "result": 1.03},
      {"measurement": "normalized growth", "setting": "S. cerevisiae deletion strains, locus YOR106W, strain vam3, active compounds read low", "result": 1.03},
      {"measurement": "normalized growth", "setting": "S. cerevisiae deletion strains, locus YOR136W, strain idh2, active compounds read low", "result": 1.02},
      {"measurement": "normalized growth", "setting": "S. cerevisiae deletion strains, locus YOR144C, strain elg1, active compounds read low", "result": 1.01},
      {"measurement": "normalized growth", "setting": "S. cerevisiae deletion strains, locus YOR184W, strain ser1, active compounds read low", "result": 1},
      {"measurement": "normalized growth", "setting": "S. cerevisiae deletion strains, locus YOR231W, strain MKK1, active compounds read low", "result": 1.02},
      {"measurement": "normalized growth", "setting": "S. cerevisiae deletion strains, locus YOR265W, strain rbl2, active compounds read low", "result": 1},
      {"measurement": "normalized growth", "setting": "S. cerevisiae deletion strains, locus YOR270C, strain vph1, active compounds read low", "result": 1.01},
      {"measurement": "normalized growth", "setting": "S. cerevisiae deletion strains, locus YOR290C, strain snf2, active compounds read low", "result": 0.942},
      {"measurement": "normalized growth", "setting": "S. cerevisiae deletion strains, locus YOR316C, strain cot1, active compounds read low", "result": 1.01},
      {"measurement": "normalized growth", "setting": "S. cerevisiae deletion strains, locus YPL051W, strain arl3, active compounds read low", "result": 1.03},
      {"measurement": "normalized growth", "setting": "S. cerevisiae deletion strains, locus YPL078C, strain atp4, active compounds read low", "result": 1.02},
      {"measurement": "normalized growth", "setting": "S. cerevisiae deletion strains, locus YPL106C, strain sse1, active compounds read low", "result": 0.981},
      {"measurement": "normalized growth", "setting": "S. cerevisiae deletion strains, locus YPL240C, strain hsp82, active compounds read low", "result": 1},
      {"measurement": "normalized growth", "setting": "S. cerevisiae deletion strains, locus YPL241C, strain CIN2, active compounds read low", "result": 1},
      {"measurement": "normalized growth", "setting": "S. cerevisiae deletion strains, locus YPL256C, strain CLN2, active compounds read low", "result": 1.05},
      {"measurement": "normalized growth", "setting": "S. cerevisiae deletion strains, locus YPR119W, strain clb2, active compounds read low", "result": 1.01},
      {"measurement": "normalized growth", "setting": "S. cerevisiae deletion strains, locus YPR141C, strain kar3, active compounds read low", "result": 1.02},
      {"measurement": "normalized growth", "setting": "S. cerevisiae deletion strains, locus YPR163C, strain tif3, active compounds read low", "result": 1.02},
      {"measurement": "normalized growth", "setting": "S. cerevisiae deletion strains, locus YPR167C, strain met16, active compounds read low", "result": 1.01},
      {"measurement": "normalized growth", "setting": "S. cerevisiae deletion strains, strain wtn01, active compounds read low", "result": 1.02},
      {"measurement": "normalized growth", "setting": "S. cerevisiae strains, strain wild type, active compounds read low", "result": 1.02}
    ]}
  ]
}
